According to PubChem BioAssay AID757 (NMMLSC, 2007):
About 520 (0.27%) of roughly 190,000 compounds were called active. Inconclusive results (about 2%) are left out. The sample as a whole holds a higher share of actives than the screen did. Values without a mark were called inactive.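 The calls were made as follows: active = GTP binding activity at least 20 points away from the 100% control level, either lower or higher; inconclusive = compound flagged as likely green fluorescent, judged across all proteins; inactive = the rest.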

biological target: Ras-related C3 botulinum toxin substrate 1 (Homo sapiens) (UniProt P63000); experiment: compounds altering fluorescent GTP loading on wildtype Rac1 – biochemical, GST-Rac1 beads, flow cytometry, multiplex, primary screen (AID 757); conditions: at 10 µM, actives lie on both sides, 0 = cold GTP competed, 100 = untreated

| Structure (SMILES) | GTP binding activity (% of control) |
| --- | --- |
| CCCCNC(=O)C1(c2ccc(OC)cc2)CCOCC1 | 108% |
| CC1CCC(NC(=O)C2c3ccccc3C(=O)N2Cc2ccc3c(c2)OCO3)CC1 (stereo unspecified) | 99% |
| O=C(/C=C/c1ccc(Cl)c([N+](=O)[O-])c1)c1cccnc1 | 78% (active) |
| OCCC1CN(Cc2ccc(Oc3ncccn3)cc2)CCN1CCc1ccccc1 (stereo unspecified) | 98% |
| CN1CCN(C(=O)CCc2ncc(C(F)(F)F)cc2Cl)CC1 | 96% |
| CN(C)c1ccc(C(=S)N2CCN(C(=S)Nc3ccc(Cl)cc3)CC2)cc1 | 98% |
| O=C(c1cn2ccccc2n1)N1CCc2c([nH]c3ccccc23)C1c1ccccn1 (stereo unspecified) | 98% |
| CCOc1cc(C2C(C(=O)OC(C)C)=C(C)NC3=C2C(=O)CCC3)cc([N+](=O)[O-])c1O (stereo unspecified) | 98% |
| C/C(=N\OCC(=O)Nc1ccc(Br)cc1)c1cccs1 | 93% |
| Cc1cc(C)nc(/N=C2\NC(=O)CC(C(=O)O)N2c2ccc(Cl)cc2Cl)n1 (stereo unspecified) | 96% |
| Cn1cnnc1SCc1nnc(-c2ccccc2Br)o1 | 87% |
| O=C(O)CC(SCC(=O)Nc1ccc(Br)cc1)C(=O)O (stereo unspecified) | 96% |
| CC/C(O)=C1\C(=O)CC(C)(C)CC1=NCCc1nc2ccccc2[nH]1 | 106% |
| O=c1/c(=C/c2ccc(CNS(=O)(=O)c3ccccc3)o2)sc2n1CCN=2 | 64% (active) |
| COc1cccc(CNC(=O)CCC2CCCN(C(=O)c3cc(C)[nH]n3)C2)c1 (stereo unspecified) | 100% |
| COc1ccc(C)cc1NC(=S)Nc1ccccc1SC | 100% |
| O=C(Nc1ccccc1)N1CCN(C(=O)Nc2ccccc2)CC1 | 94% |
| O=C(CNC(=O)COc1ccccc1)NCCc1ccccn1 | 102% |
| COc1ccc(/C=N/Nc2ncnc3sc4c(c23)CCCC4)cc1O | 77% (active) |
| O=C(/C=C/c1ccc(Cl)cc1Cl)c1cccnc1 | 92% |
| CN1C(=O)/C(=C/c2ccc(C(=O)NC3CCCC3)cc2)Oc2ccccc21 | 99% |
| Nc1ccc(-c2sc(N)nc2-c2ccccc2)cc1 | 98% |
| CC(=O)c1cc(C#N)c(N2CCCCC2)nc1C | 97% |
| CC1CN(CCCOc2ccccc2-c2ccccc2)CC(C)O1 (stereo unspecified) | 94% |
| O=C(CC1CCCCC1)NCc1ccc(F)cc1 | 100% |
| CCOC(=O)c1sc(NC(=O)c2cc(S(=O)(=O)N3CCOCC3)ccc2C)nc1C | 102% |

| Structure (SMILES) | GTP binding activity (% of control) |
| --- | --- |
| Cc1cc(C)c2c(NC(=O)C3CC3)nn(C)c2n1 | 98% |
| CN(C(=O)COc1ncnc2c1cnn2-c1ccccc1)C1CCCCC1 | 102% |
| CCOc1ccccc1N=C1NC(=O)CS1 | 96% |
| CC(C)(C)c1ccc(C(=O)CSc2ncn[nH]2)cc1 | 105% |
| Cc1ccc(NC(=O)NC2CCCCC2)cc1S(=O)(=O)N1CCOCC1 | 99% |
| O=C(Nc1cccnc1)c1ccc(Cl)c([N+](=O)[O-])c1 | 98% |
| O=C1c2oc3ccccc3c(=O)c2C(c2cccc(O)c2)N1c1ccccn1 (stereo unspecified) | 106% |
| O=S(=O)(NCc1ccccc1)c1ccc(S(=O)(=O)N2CCCC2)cc1 | 102% |
| Cc1cccc(NC(=O)CSc2nc3[nH]ncc3c(=O)[nH]2)c1 | 97% |
| Cc1ccc(N(C(=O)Cc2cccs2)C(C(=O)NCC2CCCO2)c2ccncc2)cc1 (stereo unspecified) | 108% |
| CCOC(=O)Cc1ncccc1C(=O)Nc1ccc(OC)cc1 | 100% |
| COc1ccc(OC)c(NC(=O)CN(Cc2ccc(Cl)cc2)S(C)(=O)=O)c1 | 97% |
| Cc1ccc(Cl)cc1NC(=O)c1ccccn1 | 90% |
| CCOc1ccc(NC(=O)NNC(=O)c2ccc(Cl)cc2Cl)cc1 | 96% |
| O=C(NCc1ccco1)c1nn2cccnc2c1Cl | 99% |
| CCOc1ccc(S(=O)(=O)Nc2nccs2)cc1 | 94% |
| Cc1nn(CC(=O)Nc2ccc3c(c2)OCO3)c(C)c1[N+](=O)[O-] | 100% |
| Cc1cnc(C(=O)N2CCCC(C(=O)c3ccc(C(F)(F)F)cc3)C2)cn1 (stereo unspecified) | 100% |
| O=C(CSc1ccccc1)Nc1ccc(NC(=O)c2ccco2)cc1 | 101% |
| CN(CC(=O)N1CCN(c2ccccc2)CC1)S(=O)(=O)c1cccs1 | 101% |
| COC(=O)CC1=NN(c2ccccc2)C(=O)C1 | 101% |
| O=C(NNC(=O)c1ccc(Cl)cc1Cl)c1cccs1 | 96% |
| O=C(C1CCCN1S(=O)(=O)c1ccc(Br)cc1)N1CCOCC1 (stereo unspecified) | 97% |
| O=C(Nc1ccccc1C(=O)N1CCOCC1)c1ccc(Cl)cc1 | 98% |
| O=C(N1CCCCC1)N1CCN(C(=O)N2CCCCC2)CC1 | 98% |
| CC1=C(C(=O)N(C)C)C(c2ccccc2OC(F)F)NC(=O)N1 (stereo unspecified) | 101% |

| Structure (SMILES) | GTP binding activity (% of control) |
| --- | --- |
| Cc1ccc(SC(CC(=O)c2ccc(C(C)(C)C)cc2)C(=O)O)cc1 (stereo unspecified) | 79% (active) |
| CCOc1ccc(-n2cnnn2)cc1S(=O)(=O)N1CCC(C)CC1C (stereo unspecified) | 97% |
| COc1ccc(/C=C/C(=O)Nc2cccnc2)cc1OC | 98% |
| Cc1cccc(NC(=O)c2cccc(C(F)(F)F)c2)c1 | 98% |
| COc1ccc(C)cc1-n1nnnc1SCc1nc2ccccc2c(=O)[nH]1 | 98% |
| O=S(=O)(c1cccc(C(F)(F)F)c1)N1CCN(c2cnccn2)CC1 | 99% |
| O=C(NCCCN1CCOCC1)c1ccc([N+](=O)[O-])cc1[N+](=O)[O-] | 102% |
| COc1ccc(NC(=O)N2CCCC(c3nc(-c4ccc(F)cc4)no3)C2)cc1 (stereo unspecified) | 103% |
| O=c1cc(O)c(-c2cccc(C(F)(F)F)c2)c(Cl)[nH]1 | 97% |
| COc1ccc(S(=O)(=O)N2CCOCC2)cc1NC(=O)CSc1ncnc2ccccc12 | 93% |
| S=c1[nH]nc(/C=C/c2ccccc2)o1 | 93% |
| Cc1ccc2c(=O)oc(N(C)C)nc2c1 | 94% |
| COc1ccc2ccccc2c1CNc1nnnn1C | 93% |
| CN(C)/N=C/c1cn(-c2ccccc2)nc1-c1cccnc1 | 101% |
| COc1cccc(NC(=O)c2ccc(S(=O)(=O)N(C)C)cc2)c1 | 104% |
| Cc1nc2ccc(NC(=S)N3CCC(C)CC3)cc2nc1C | 100% |
| O=C(OCC(=O)c1cccs1)c1ccc([N+](=O)[O-])o1 | 99% |
| COCCN1C(=O)c2oc3c(C)cc(C)cc3c(=O)c2C1c1cccc(O)c1 (stereo unspecified) | 104% |
| COc1ccc(C2(CNC(=O)Cc3ccc(OC)c(OC)c3)CCCC2)cc1 | 97% |
| CC(C)NC(=O)c1ccc(Cl)cc1Cl | 103% |
| Cc1cc(C)cc(NC(=O)CSc2ccccc2)c1 | 95% |
| COc1cccc(CN(C)CC(=O)NCc2ccccc2Cl)c1OC | 98% |
| CSc1nsc(SC)c1NC(=O)OC1CCCCC1 | 30% (active) |
| COCCN(CCOC)C(=S)Nc1ccccc1Cl | 95% |
| Cc1c(NC(=S)NC(=O)CCc2ccccc2)c(=O)n(-c2ccccc2)n1C | 101% |
| Cc1ccc(OCC(=O)NC(C)c2ccccc2)c([N+](=O)[O-])n1 (stereo unspecified) | 98% |

| Structure (SMILES) | GTP binding activity (% of control) |
| --- | --- |
| COC(=O)Cn1cc(/C=C/[N+](=O)[O-])c2ccccc21 | 93% |
| O=C(CNC(=O)c1cc(=O)[nH]c2ccccc12)Nc1ccc(F)c(F)c1 | 97% |
| COC(=O)c1c(C(=O)OC)c(-c2cccc(C)c2)n2c1CS(=O)C2 (stereo unspecified) | 95% |
| CCCNC(=S)N1CCCC(c2nc3ccccc3[nH]2)C1 (stereo unspecified) | 97% |
| COCCNC(=S)N1CCC(NC(=O)C23CC4CC(CC(C4)C2)C3)CC1 | 104% |
| Cc1ccc(C(=O)CS(C)(=O)=O)cc1 | 101% |
| COC(=O)C1=C(C)NC(=O)/C1=C/c1ccc(CNS(=O)(=O)c2ccc(C)cc2)o1 | 100% |
| CC(=O)N1N=C(c2ccccc2)OC1c1cccnc1 (stereo unspecified) | 98% |
| CCn1cc(C(=O)Nc2cc(C)ccc2C)c(=O)c2ccc(C)nc21 | 100% |
| CCOc1ccc(N2CC(C(=O)NCCN3C(=O)S/C(=C\c4cccnc4)C3=O)CC2=O)cc1 (stereo unspecified) | 95% |
| CCOC(=O)c1ccc(NNC(C)=O)c([N+](=O)[O-])c1 | 99% |
| Oc1ccccc1N1CCN(C(=S)NCc2ccccc2)CC1 | 103% |
| CC(=O)c1ccc(N2CCN(S(=O)(=O)c3c(C)[nH]c(=O)[nH]c3=O)CC2)cc1 | 99% |
| COc1ccc(NC(=O)c2ccccc2[N+](=O)[O-])cc1OC | 105% |
| O=C(Nc1cccc(CCc2ccccn2)c1)c1ccc(Cl)cc1 | 97% |
| CN(Cc1ccccn1)Cc1nc(-c2ccc(Cl)cc2)no1 | 101% |
| COc1ccc(/C=N/NC(=O)CNC(=O)c2ccc(S(=O)(=O)N3CCCC3)cc2)c(OC)c1 | 98% |
| O=C(O)COc1ccc(/C=N/O)cc1Br | 92% |
| CCCCCN1CC(O)=C(c2nc(-c3ccc(Cl)cc3)cs2)C1=N | 135% [activator] (active) |
| CCOc1ccc(CN2CCN(Cc3ccon3)CC2CCO)cc1 (stereo unspecified) | 99% |
| O=C(Nn1cnc2ccccc2c1=O)c1ccc([N+](=O)[O-])cc1Cl | 96% |
| Oc1ccccc1C=NC1CCCCC1N=Cc1ccccc1O (stereo unspecified) | 100% |
| COc1cc(CNC2CCCC2)c(Br)cc1OCc1ccccc1 | 96% |
